Anthrax LF prot: Bacillus anthracis LF protease inhibitors, primary screen, biochemical, multiplex microsphere, MLPCN library; inhibition, % at 10 µM; AID 588501, 2011; multiplex microsphere protease cleavage assay; 360,000 tested, 0.12% active
Target sequence (P15917 whole entry, looked up): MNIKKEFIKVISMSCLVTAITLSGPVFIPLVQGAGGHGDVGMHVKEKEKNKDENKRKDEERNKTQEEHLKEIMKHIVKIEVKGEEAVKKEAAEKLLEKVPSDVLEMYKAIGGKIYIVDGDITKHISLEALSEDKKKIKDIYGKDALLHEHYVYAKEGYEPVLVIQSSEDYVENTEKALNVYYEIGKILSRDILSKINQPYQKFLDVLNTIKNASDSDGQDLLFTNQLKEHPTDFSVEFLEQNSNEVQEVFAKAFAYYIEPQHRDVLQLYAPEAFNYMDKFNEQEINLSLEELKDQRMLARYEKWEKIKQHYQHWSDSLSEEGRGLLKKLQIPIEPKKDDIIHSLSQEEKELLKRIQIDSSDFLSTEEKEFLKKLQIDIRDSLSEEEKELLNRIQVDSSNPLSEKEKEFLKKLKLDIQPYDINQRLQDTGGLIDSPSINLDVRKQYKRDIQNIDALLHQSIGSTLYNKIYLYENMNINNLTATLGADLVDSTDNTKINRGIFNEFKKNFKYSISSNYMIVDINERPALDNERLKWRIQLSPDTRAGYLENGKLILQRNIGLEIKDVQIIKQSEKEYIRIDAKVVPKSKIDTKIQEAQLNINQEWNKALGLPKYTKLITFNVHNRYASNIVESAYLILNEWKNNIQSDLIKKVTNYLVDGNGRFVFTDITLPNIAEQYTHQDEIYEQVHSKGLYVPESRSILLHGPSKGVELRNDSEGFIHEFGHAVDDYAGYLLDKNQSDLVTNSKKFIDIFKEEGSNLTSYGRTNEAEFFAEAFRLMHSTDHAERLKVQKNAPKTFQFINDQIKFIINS
BJeLR lethal: MLPCN primary cell-based screen for lethality selective to Ras in HRASV12 cells; inhibition, % (no concentration beside the values); BJeLR (HRASV12) viability, CellTiter-Glo ATP luminescence, 48 h; 300,000 tested, 0.17% active; AID 1554, 2009; in the data active = inhibition above about 50%; inconclusive = no clear call, values can overlap the other calls
BoNT-A LC inh2: BoNT/A light chain protease inhibitors, primary screen, biochemical, flow cytometry, MLPCN library. Botulinum neurotoxin type A light chain protease (Clostridium botulinum A str. ATCC 3502). multiplex microsphere protease substrate cleavage. AID 588499, 2011. inhibition, % at 10 µM. 360,000 tested, 0.17% active
Autofluor counter: counter-screen for toxin protease inhibitors: compound fluorescence; compound autofluorescence counterscreen, microsphere flow cytometry; active compounds read high; fluorescence intensity (concentration not given with the values); 360,000 tested, 3.1% active; AID 624483; in the data active = fluorescence intensity above about 16000; inconclusive = no clear call, values can overlap the other calls
BoNT-F LC inh: BoNT/F light chain protease inhibitors, primary screen, biochemical, flow cytometry, MLPCN library. Multiplex microsphere protease cleavage assay. inhibition, % at 10 µM. 360,000 tested, 0.22% active. AID 588497, 2011; in the data active = inhibition above about 35%, passing the limit was not always enough; inconclusive = no clear call, values can overlap the other calls
Numbers stand for hits; . = inactive; ? = inconclusive; / = no result given. Compounds with a hit are over-represented: about 3.5% of the library has one in this group of screens. Cut-off read from the data, not from the text of the source, unless noted: active = inhibition above about 30%; inconclusive = no clear call, values can overlap the other calls; inactive = below that.

SMILES	Anthrax LF prot	BJeLR lethal	BoNT-A LC inh2	Autofluor counter	BoNT-F LC inh
Cc1ccc(C(=O)NC(=S)/C=C2\N(C)c3ccccc3C2(C)C)cc1	.	.	42.1	.	.
CCOC(=O)N1CCN(C(=O)CN(Cc2ccc(Cl)cc2)S(=O)(=O)c2ccc(C)cc2)CC1	.	.	.	24719	.
CCOC(=O)C1CCCN(Cc2ccccc2C)C1 (stereo not drawn)	.	.	.	.	.
COc1cccc(/C=N/n2c(N)c(S(=O)(=O)c3cccs3)c3nc4ccccc4nc32)c1OC	.	.	.	16852	.
CCCc1cc(=O)oc2cc(OCC(=O)N(C)C)c(Cl)cc12	.	.	.	.	.
CCOC(=O)c1[nH]nc(C(=O)c2ccc(Br)cc2)c1O	.	.	.	18245	.
CCOC(=O)c1ccc(CNCc2ccc(Br)cc2)cc1	.	.	.	.	.
Nc1ccc(C(=O)Nc2nc3ccccc3s2)cc1	.	.	.	.	.
COc1ccccc1-c1nnc2sc(-c3ccc(N(C)C)cc3)nn12	.	53.1	.	.	.
O=C(COc1ccccc1)NC(Cc1c[nH]c2ccccc12)C(=O)O (stereo not drawn)	.	.	.	16391	.
Cc1oc(-c2ccc(Cl)cc2)nc1CN1CCC(C(=O)NCc2cccnc2)CC1	.	.	.	16967	.
FC(F)(F)c1cnc(Sc2nc3nccc(-c4ccc(Cl)cc4)n3n2)c(Cl)c1	.	.	.	20640	.
CN(C)c1ccc(C(=O)Nc2cc(C(F)(F)F)ccc2-n2cncn2)cc1	.	.	.	.	?
CN1CCC(N(C)CC(C)(C)NS(=O)(=O)c2ccccc2)CC1	.	.	.	.	.
O=C(CSc1nnc(Cc2cccs2)n1Cc1ccco1)Nc1cc(Cl)cc(Cl)c1	.	.	.	.	.
CCOC(=O)C1CCN(Cc2c(O)ccc3ccccc23)CC1	.	.	?	19910	.
COc1ccc(F)cc1-c1cc(NC=O)c2ncc(-c3cccc(C(F)(F)F)c3)n2c1	.	/	.	.	.
CN(c1ccccc1C(=O)N1CCCC1)S(C)(=O)=O	.	.	.	.	?
COc1cc(C(C(=O)NCc2ccccc2)N(C(=O)c2snc(C(N)=O)c2N)C2CCCC2)cc(OC)c1OC (stereo not drawn)	.	.	.	.	.
CS(=O)(=O)N1CCN(C(=O)c2csc3ccccc23)CC1	.	.	.	24374	.
CN(C)c1nc2c(c(N)nn2-c2ccc(Cl)cc2)c(=O)o1	.	.	?	19528	.
COc1ccc(CCN=C(N)Nc2nc(C)cc(C)n2)cc1	.	.	.	.	.
O=C(O)CSCC(=O)Nc1ccccc1	.	.	.	16554	.
COC(=O)c1cc(C(=O)c2cc(Cl)ccc2O)coc1=N	.	.	.	.	.
Cc1nn(Cc2c(F)c(F)c(F)c(F)c2F)c(C)c1NC(=O)c1nn(C)cc1[N+](=O)[O-]	.	.	?	22913	.
SMILES	Anthrax LF prot	BJeLR lethal	BoNT-A LC inh2	Autofluor counter	BoNT-F LC inh
Cc1cc(C)c(C#N)c(N2CCN(Cc3ccccc3)CC2)n1	.	.	.	23816	.
CCCCCCCCC(=O)NNC(=O)c1c(O)c2ccccc2n(CC)c1=O	.	.	.	.	39
CCOC(=O)C1=CCN(S(=O)(=O)c2ccc(C)cc2)C1c1cccc(F)c1 (stereo not drawn)	.	/	.	.	.
COc1ccc(O)c(C(=O)c2cnc3c(c2)CN(C)C(=O)N3)c1	.	.	.	.	.
CC(=O)c1cccc(-c2ccnc3c2CC(C(=O)Nc2ccc(C(C)C)cc2)O3)c1 (stereo not drawn)	.	/	.	.	.
Cc1ccc(CNC(=O)C2CCC(=O)N2CCc2ccccc2)cc1 (stereo not drawn)	.	.	.	20485	.
Cc1n[nH]c(=S)n1/N=C/c1ccccc1OCc1ccc(Cl)cc1	.	.	?	19713	.
CCn1c(SCc2nc(-c3ccccc3)no2)nnc1-c1cccs1	.	.	.	.	.
CC(=O)Nc1ccc(-c2nnc(SCC(=O)n3c4c(c5ccccc53)CCCC4)n2C)cc1	.	.	.	.	.
Clc1ccccc1-c1nn2c(-c3ccccn3)nnc2s1	.	.	.	22234	.
COC(=O)C1=C(Nc2ccc(C)cc2)C=C(C)C(C(=O)OC)C1c1ccc(OC)cc1 (stereo not drawn)	.	.	.	.	.
CC(C)[C@H](NC(=O)c1c(F)cccc1F)C(=O)Nc1cccc(Br)c1	.	.	.	.	.
CCCCn1nnnc1NCc1cccs1	.	.	.	19115	.
O=C(COc1ccccc1[N+](=O)[O-])N(Cc1cccc(Br)c1)C1CCS(=O)(=O)C1 (stereo not drawn)	.	.	.	.	.
O=C(O)CN(c1ccccc1F)S(=O)(=O)c1ccccc1	.	.	?	21296	.
CCOC(=O)c1ccc(Nc2c(CC)c(C)nc3ncnn23)cc1	.	.	.	17060	.
O=C(C1CCC(=O)N1C1CCCC1)N1CCC2(CC1)OCCO2 (stereo not drawn)	.	.	.	20240	.
O=C(c1cc(-c2ccc3c(c2)OCO3)on1)N1CCN(c2ccccc2)CC1	.	.	.	18888	.
Cn1c(SCC(=O)N2CCCC2)nc2ccccc2c1=O	.	.	.	.	.
NS(=O)(=O)c1ccc(NC(=O)COC(=O)CC2Sc3ccccc3NC2=O)cc1 (stereo not drawn)	.	/	.	.	.
Cn1cnnc1SC1CCCCC1NS(=O)(=O)c1ccccc1 (stereo not drawn)	.	.	.	23278	.
Cc1cc(C)cc(NC(=O)c2cc(S(=O)(=O)NCc3ccco3)ccc2F)c1	.	.	.	21467	.
CC(C(=O)Nc1ccc(S(=O)(=O)N2CCCCC2)cc1)N1CCN(c2ccccn2)CC1 (stereo not drawn)	/	.	/	/	/
C=CCNCCCCOc1ccc(C)cc1[N+](=O)[O-]	.	.	.	.	.
CCN(CC)NC(=S)Nc1ccccc1	.	.	.	22619	.
SMILES	Anthrax LF prot	BJeLR lethal	BoNT-A LC inh2	Autofluor counter	BoNT-F LC inh
COc1cccc2cc(C(=O)NC(C)C3CCCO3)c(=O)oc12 (stereo not drawn)	.	.	.	16163	.
CC(NC(=O)COC(=O)c1ccccc1SCC(=O)N1CCCC1)c1ccccc1 (stereo not drawn)	/	.	/	/	/
CCN(c1ccc(C)c(C)c1)S(=O)(=O)c1ccc2c(c1)CCN2C(=O)CCC(=O)O	.	.	.	.	.
Cc1cc(Nc2ccccc2Cl)nc(-c2ccccc2O)n1	.	.	.	.	36
CNC(=O)/C=C/c1cccc(C(F)(F)F)c1	.	.	.	.	40
CSC1=NC(C(Cl)(Cl)Cl)N=C(c2ccc(C)cc2)N1 (stereo not drawn)	.	56	.	.	.
